Structures can show the parent of a compound that is named as a salt. Out of some 2,100 compounds screened, about 180 (8.6%) showed an effect of 50% or more. This excerpt belongs to a sample that is enriched for strong results.

The assay deals with MOLM1 and UCSD/AML1 (averaged). The assay can be described thus: cell viability relative to DMSO control (POC); higher = less growth inhibition. The note with it: 1 µM; 72 h. As for the experimental part:
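Primary viability screen in the 3q26 EVI1-high AML cell lines MOLM1 and UCSD/AML1 (1.5e3 cells/well, 384-well), compounds at 1 uM for 72 h. ATP CellTiter-Glo read-out given as percent of viable cells over DMSO control (POC), averaged over duplicates. DMSO was the negative control and 5 uM etoposide the positive control. This mapping covers the MicroSource Spectrum and Selleck anticancer libraries (drug names).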
Turning to `OCC(O)C(O)C(O)C(O)C(O)CO` (centres undefined), the cell viability was 102%.

Regarding `COc1ccc2c(c1)OC/C(=C/c1ccc(OC)c(OC)c1)C2=O`, the cell viability worked out at 108%. The result for `COc1ccc2c(c1)OCC(Cc1ccc(OC)c(OC)c1)C2=O` (centres undefined) reads 112%. As for `COc1ccc2c(c1)OC/C(=C\c1ccc(OC)c(O)c1)C2=O`, the cell viability stood at 18.3%. Turning to `COC(=O)[C@@H]1OC(=O)C2OC23[C@@]1(C)CCC1[C@]2(C)C(C[C@H](O)[C@]13C)C(C)(C)[C@H](OC(C)=O)C[C@@H]2OC(C)=O` (stereo partly drawn) [7beta-HYDROXY-7-DESACETOXYKHIVORINIC ACID, METHYL ESTER], the cell viability was determined as 111%. `COC(=O)C[C@H]1C(C)(C)C2(O)OC34CC2C(=O)[C@]1(C)C3CC[C@]1(C)C4=CC(=O)O[C@H]1c1ccoc1` (stereo partly drawn) [8beta-HYDROXYCARAPIN, 3,8-HEMIACETAL]: the cell viability was 89%. Consider `CC(C)CC(NC(=O)OCC1c2ccccc2-c2ccccc21)C(=O)O` (stereo in doubt), for which the cell viability came to 105%. As for `COc1cccc2c1C(=O)c1c(O)c3c(c(O)c1C2=O)C[C@@](O)(C(=O)CO)C[C@@H]3O[C@H]1C[C@H](N)[C@H](O)[C@H](C)O1`, the cell viability amounted to 1.67%.

Consider `COc1cccc2c1C(=O)c1c(O)c3c(c(O)c1C2=O)C[C@@](O)(C(C)=O)C[C@@H]3O[C@H]1C[C@H](N)[C@H](O)[C@H](C)O1` [Daunorubicin HCl (Daunomycin HCl)], for which the cell viability stood at 1.38%. The result for `COc1cccc2c1C(=O)c1c(O)c3c(c(O)c1C2=O)C[C@@](O)(C(=O)CO)C[C@@H]3O[C@H]1C[C@H](N)[C@@H](O)[C@H](C)O1` reads 5.86%. The result for `COc1cccc2c1C(=O)c1c(O)c3c(c(O)c1C2=O)C[C@@](O)(C(=O)CO)C[C@@H]3O[C@H]1C[C@H](N)[C@H](O)[C@H](C)O1` [Doxorubicin (Adriamycin)] reads 1.61%. The result for `COc1cccc2c1C(=O)c1c(O)c3c(c(O)c1C2=O)C[C@@](O)(C(=O)CO)C[C@@H]3O[C@H]1C[C@H](N)[C@@H](O)[C@H](C)O1` [Epirubicin Hydrochloride] reads 1.66%. With `COc1cccc2c1C(=O)c1c(O)c3c(c(O)c1C2=O)C[C@@](O)(C(C)=O)C[C@@H]3O[C@H]1C[C@H](N)[C@H](O)[C@H](C)O1`, the cell viability stood at 1.85%. As for `CC(=O)[C@]1(O)Cc2c(O)c3c(c(O)c2[C@@H](O[C@H]2C[C@H](N)[C@H](O)[C@H](C)O2)C1)C(=O)c1ccccc1C3=O` [Idarubicin HCl], the cell viability stood at 1.49%.

Regarding `CCCCCCCCCCCC[C@@H](C(=O)O)[C@H](C)C(=O)O`, the cell viability came out at 96%. As for `Cc1cc(O)cc(=O)o1`, the cell viability was 112%.

Regarding `O=C1C=C(O)C(=O)c2ccccc21`, the cell viability worked out at 92.9%.

As to `CC(=O)OCC(=O)[C@@]1(O)CC[C@H]2[C@@H]3C[C@H](C)C4=CC(=O)C=C[C@]4(C)[C@H]3[C@@H](O)C[C@@]21C` [6alpha-METHYLPREDNISOLONE ACETATE], the cell viability turned out to be 65%.

In the case of `CC(=O)O[C@]1(C)CC[C@@]23C[C@H]1C(C)(C)[C@@H]2CC[C@H]3C`, the cell viability was found to be 107%. For the compound `C[C@H]1CC[C@@H](C(C)(C)O)CC2=C1CC[C@@H]2C`, the cell viability is 94.4%. In the case of `Oc1ccc2c(c1)OC[C@]1(O)Cc3cc(O)c(O)cc3[C@H]21`, the cell viability came out at 105%.

As to `COc1cc2ccc(=O)oc2cc1O`, the cell viability was determined as 94.7%.

As for `CC1/C(=N/O)C[C@@H]2C[C@H]1C2(C)C` (some centres undefined), the cell viability came to 102%. With `C[n+]1ccccc1C=NO`, the cell viability was 99.8%. As to `COc1ccc(C2CC(=O)c3ccc(OC)cc3O2)cc1` (centres undefined), the cell viability worked out at 109%. The figure for `N#Cc1c(O)c2c(-c3ccc(-c4ccccc4O)cc3)csc2[nH]c1=O` is 97.3%; for `COC(=O)[C@H]1[C@H]2C[C@H]3c4[nH]c5cc(OC)ccc5c4CCN3C[C@H]2C[C@@H](OC(=O)c2cc(OC)c(OC)c(OC)c2)[C@@H]1OC` it is 111%. The result for `COC1=C[C@@H](C)[C@@H]2C[C@H]3OC(=O)C[C@H]4C(C)=C(OC)C(=O)[C@H]([C@@]2(C)C1=O)[C@@]34C` reads 93.7%; that for `CC(C)CC(=O)Nc1n[nH]c2c1CN(C(=O)C1CCN(C)CC1)C2(C)C`, 49.4%; that for `O=c1[nH]cnc2nc[nH]c12`, 102%. The figure for `CC1(C)CC[C@]2(C)CC[C@]3(C)C(=CC[C@@H]4[C@@]5(C)CC[C@H](O)C(C)(C)[C@@H]5CC[C@]43C)[C@@H]2C1` [beta-AMYRIN] is 91.8%; for `CC1(C)CNc2cc(NC(=O)c3cccnc3NCc3ccncc3)ccc21` [Motesanib Diphosphate] it is 86.1%; for `CCCCC(CC)CN=C(N)N=C(N)NCCCCCCNC(N)=NC(N)=NCC(CC)CCCC` (centres undefined) it is 7.07%.

As for `O=C(O)[C@]1(O)C[C@@H](O)[C@@H](O)[C@H](O)C1`, the cell viability was determined as 97.5%. `C[C@@H]1CN(CC(=O)Nc2ccc3c(c2)Cc2cccc(-c4cc(=O)cc(N5CCOCC5)o4)c2S3)C[C@H](C)O1`: the cell viability was determined as 88.5%. With `CCCCCC(=O)Cc1cc(O)cc(O)c1C(=O)Oc1cc(CC(=O)CCCCC)c(C(=O)O)c(OC)c1`, the cell viability was 87.8%.

As to `COc1c(-c2coc3cc4c(cc3c2=O)CC(O)C(C)(C)O4)ccc2c1C=CC(C)(C)O2` (centres undefined), the cell viability was 82.2%. As to `COc1ccc(CC(=O)c2ccc(O)cc2O)cc1`, the cell viability was found to be 107%. Take `O.O.O.O.O.O.O.O.O.O.O.O.O.O.O.O.O=S(=O)([O][Al])OC[C@H]1O[C@@](COS(=O)(=O)[O][Al])(O[C@H]2O[C@H](COS(=O)(=O)[O][Al])[C@@H](OS(=O)(=O)[O][Al])[C@H](OS(=O)(=O)[O][Al])[C@H]2OS(=O)(=O)[O][Al])[C@@H](OS(=O)(=O)[O][Al])[C@@H]1OS(=O)(=O)[O][Al]`: the cell viability was 101%.

For orientation: cell viability means a read-out of living cells in per cent, often relative to untreated cells.

Source of the values: the supplement of paper PMC11150407.
